# PMC5540273 (PLoS ONE, 2017)
# Key:
# Conditions in all cases: concentration: 1 μM, replicates: in singlicate; n = 1
# [1] = system: PAK1
# [2] = system: PAK2
# [3] = system: PAK3
# [4] = system: PAK4
# [5] = system: PAK6
# [6] = system: PAK7
# [7] = system: T1, PCTK1
# T1 construct: gene CDK16
# [8] = system: T2, PCTK2
# T2 construct: gene CDK17
# [9] = system: T3, PCTK3
# T3 construct: gene CDK18
# [10] = system: PDGFRA
# 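Further: KINOMEscan kinase panel screen.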
Structure (SMILES),%Inh [1],%Inh [2],%Inh [3],%Inh [4],%Inh [5],%Inh [6],%Inh [7],%Inh [8],%Inh [9],%Inh [10]
Cc1cc(N2CCC(NS(=O)(=O)c3ccc(F)cc3)CC2)nc(Nc2cccc(C#N)c2)n1.O=C(O)C(F)(F)F [GSK1653537],0%,19%,6%,0%,0%,0%,0%,0%,18%,0%
CN1CCC(n2cnc(-c3ccc(F)cc3)c2-c2ccnc(NC3CCNCC3)n2)CC1 [SB-229482],0%,14%,13%,8%,11%,10%,0%,0%,10%,11%
O=C(Nc1n[nH]c2nc(-c3ccco3)c(Br)cc12)c1ccc(CN2CCCC2)cc1.O=C(O)[C@H](O)[C@@H](O)C(=O)O [SB-742352],0%,7%,0%,0%,0%,0%,0%,11%,0%,50%
CC(C)(C)OC(=O)NC1CCCN(c2cc(-c3ccc4c(N)n[nH]c4c3)nc(N)n2)C1 (stereo not drawn) [GSK2286096],0%,1%,0%,0%,0%,0%,4%,6%,17%,0%
Cn1ccc2ncnc(Oc3ccc(NC(=O)Nc4cccnc4)c(Cl)c3)c21,17%,24%,38%,1%,16%,0%,19%,12%,0%,91.8%
O=C(Nc1ccccc1)Nc1ccc(Oc2ccc3nccn3n2)cc1,0%,8%,0%,0%,0%,0%,0%,2%,0%,83%
CS(=O)(=O)CCNCc1nc(-c2ccc3ncnc(Nc4ccc(OCc5cccc(F)c5)c(Cl)c4)c3c2)cs1.Cl [GW583340],19%,9%,0%,0%,0%,7%,3%,16%,10%,0%
COc1cc2ncnc(Nc3ccc(OCc4ccccc4Br)c(Cl)c3)c2cc1OC.Cl [GI261590],14%,22%,38%,0%,0%,5%,0%,0%,0%,0%
COC(=O)c1c(-c2ccccc2)c2cc(Cl)ccc2c(=O)n1Cc1ccc(S(C)(=O)=O)cc1,6%,0%,0%,0%,0%,0%,28%,3%,0%,15%
